Drawing on PubChem BioAssay (EPA / NIEHS), this text covers outcome and AC50 for 17 compounds.

Results filed as inconclusive are left out. Activity calls are given as the source filed them. The calls were made as follows: active = hit-call score of the fitted dose curve at least 0.9, where 1 is the maximum; inconclusive = response in the unintended direction; inactive = score below 0.9.

Assay [1] deals with Estrogen receptor (Homo sapiens) (UniProt P03372). As to the kind of experiment: OT_ER_ERaERa_0480: Odyssey Thera (OT) 8-hour HEK293T Protein-Complementation Assay for Estrogen Receptor-alpha/-alpha Homodimer (AID 2283351).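 Also: rise in fluorescence from reassembled reporter fragments on ERα LBD homodimer in nucleus or whole cell.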 Summed up:
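Measures ERα LBD (aa 310-547) homodimer complementation in stably transfected HEK293T at 8 h post-dose, with fluorescence intensity quantified on a laser scanning cytometer relative to DMSO controls.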

The target of assay [2] is T1, Estrogen receptor (Homo sapiens) + Estrogen receptor beta (Homo sapiens) (UniProt P03372+Q92731). The assay can be described thus: OT_ER_ERaERb_0480: Odyssey Thera (OT) 8-hour HEK293T Protein-Complementation Assay for Estrogen Receptor-alpha/-beta Heterodimer (AID 2283352). Summed up:
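Increase in mean fluorescence intensity, measured by laser scanning plate cytometry, reported ER-alpha/ER-beta LBD complementation in HEK293T cells after 8 h chemical exposure. DMSO served as baseline; basal signal is low, punctate and cytoplasmic.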

The target of assay [3] is T1, Estrogen receptor (Homo sapiens) + Estrogen receptor beta (Homo sapiens). As to the kind of experiment: OT_ER_ERaERb_1440: Odyssey Thera (OT) 24-hour HEK293T Protein-Complementation Assay for Estrogen Receptor-alpha/-beta Homodimer (AID 2283356).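 Also: heteromer of ER alpha and ER beta binding domains; hits raise reporter fluorescence and both agonists and antagonists give an increase.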 Summed up:
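Heterodimerisation of ERα (aa 310-547) and ERβ (aa 263-489) ligand binding domains was tracked as fluorescence gain in stably transfected HEK293T cells following 24 h dosing, normalised to DMSO controls.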

The target of assay [4] is Estrogen receptor beta (Homo sapiens) (UniProt Q92731). As to the kind of experiment: OT_ER_ERbERb_0480: Odyssey Thera (OT) 8-hour HEK293T Protein-Complementation Assay for Estrogen Receptor-beta/-beta Homodimer (AID 2283357).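 Also: active means signal gain over DMSO baseline.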 Summed up: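 Homodimerization of ER-beta LBD measured by protein-fragment complementation in HEK293T; 8 h dosing; fixed, Draq5 counterstain; fluorescence intensity gain over DMSO baseline, positive fitting direction; laser scanning cytometry.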

Assay [5] has as its target Retinoic acid receptor alpha (Homo sapiens) (UniProt P10276). The assay can be described thus: NVS_NR_hRAR_Antagonist: NovaScreen (NVS) Nuclear Receptor Binding Assay for human Retinoic Acid Alpha Receptor Antagonism (RAR) (AID 2283358). Summed up:
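Read-out: time-resolved FRET binding signal, 2 h post-dose, cell-free extracted protein. Antagonism scored as signal loss versus DMSO negative control. Primary single-concentration screen at 25 uM in duplicate; concentration series for actives.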

The target of assay [6] is Nuclear receptor subfamily 1 group I member 2 (Homo sapiens) (UniProt O75469). The assay can be described thus: NVS_NR_hPXR: NovaScreen (NVS) Nuclear Receptor Binding Assay for human Pregnane X Receptor (PXR) (AID 2283365).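 Also: a drop in FRET signal versus DMSO baseline means the compound binds.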 The essentials:
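Binding was measured by time-resolved fluorescence resonance energy transfer after a 2 h exposure of extracted human PXR protein without cells. Compounds were first tested at 25 uM in duplicate, with concentration series for actives; DMSO defined baseline.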

Assay [7] addresses Peroxisome proliferator-activated receptor gamma (Homo sapiens) (UniProt P37231). As to the kind of experiment: NVS_NR_hPPARg: NovaScreen (NVS) Nuclear Receptor Binding Assay for human Peroxisome Proliferator-activated Receptor gamma (PPARg) (AID 2283370). Summed up:
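Fluorescence polarization measures competitive binding to extracted PPARg in a cell-free format. Reading is taken at 2 h; activity is signal loss relative to DMSO. Screening at 25 uM in duplicate preceded confirmatory dose series.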

The target in assay [8] is human Dopamine Transporter (DAT), SLC6A3 (gene 6531) (UniProt Q01959). As to the kind of experiment: NVS_TR_hDAT: NovaScreen (NVS) Transporter Assay for human Dopamine Transporter (DAT) (AID 2283374).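 Also: activity means loss of bound radioligand signal relative to DMSO.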 The essentials: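 hDAT membranes + tritiated/iodinated radioligand, competitive displacement; 1 h; filter scintillation readout. Single conc 25 uM (duplicate), then conc-response for actives. DMSO = negative control.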

Assay [9] deals with human Peroxisome Proliferator-activated Receptor alpha (PPARa), PPARA (gene 5465) (UniProt Q07869). The assay can be described thus: NVS_NR_hPPARa: NovaScreen (NVS) Nuclear Receptor Binding Assay for human Peroxisome Proliferator-activated Receptor alpha (PPARa) (AID 2283359).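 Also: activity means loss of TR-FRET signal versus DMSO baseline.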 The essentials: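 TR-FRET signal measured at 1 h post-dosing; loss-of-signal versus DMSO negative control taken as activity. Extracted gene-protein, cell-free format. Initial single-point duplicates at 25 uM, then concentration-response retests.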

Assay [10] has as its target Retinoic acid receptor alpha (Homo sapiens) (UniProt P10276). The assay can be described thus: NVS_NR_hRARa_Agonist: NovaScreen (NVS) Nuclear Receptor Binding Assay for human Retinoic Acid Alpha Receptor Agonism (RAR) (AID 2283361). Summed up: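 TR-FRET signal, 2 h post-dosing; cell-free extracted protein; DMSO = baseline, positive fitting direction; 25 uM single-point duplicate, then concentration series for actives.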

The target in assay [11] is Glucocorticoid receptor (Homo sapiens) (UniProt P04150). The assay can be described thus: NVS_NR_hGR: NovaScreen (NVS) Nuclear Receptor Binding Assay for human Glucocorticoid Receptor (GR) (AID 2283363).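 As to AC50: activity is loss of specific radioligand binding signal relative to DMSO.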 Summed up:
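Filter scintillation readout of tritiated/iodinated radioligand displaced by test chemical; cell-free extracted protein; 16 h. DMSO = negative control/baseline. Duplicate single-point 25 uM screen, then concentration-response on actives.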

The target of assay [12] is Androgen Receptor/SRC-1 Co-activator, AR (gene 367) (UniProt P10275). As to the kind of experiment: OT_AR_ARSRC1_0960: Odyssey Thera (OT) 16-hour HEK293T Protein-Complementation Assay for Androgen Receptor/SRC-1 Co-activator (AID 2283353).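 Also: actives raise the signal above DMSO so potency reflects increased AR and SRC-1 complex.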 Summed up:
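Sixteen-hour cell assay: Venus halves fused to AR and SRC-1 in HEK293T report binding. Images at 488/635 nm give an N/C ratio in the 488 nm channel over ≥400 cells, analysed as signal increase over DMSO.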

Assay [13] has the same target. As to the kind of experiment: OT_AR_ARSRC1_0480: Odyssey Thera (OT) 8-hour HEK293T Protein-Complementation Assay for Androgen Receptor/SRC-1 Co-activator (AID 2283354).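 Also: hits raise the complementation signal above DMSO so AC50 marks enhancers.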 The essentials: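 Split-Venus PCA, stable HEK293T, AR/SRC-1 fusions; 8 h exposure. Readout: 488nm N/C fluorescence ratio, ≥400 cells/image; fitted upward vs DMSO baseline.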
For assay [14], the target named is human Thyroid Receptor Alpha (TRa), THRA (gene 7067) (UniProt P10827). The assay can be described thus: NVS_NR_hTRa_Antagonist: NovaScreen (NVS) Nuclear Receptor Binding Assay for human Thyroid Receptor Alpha Antagonism (TRa) (AID 2283362). The essentials: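 Chemicals were first screened in duplicate at 25 uM, then actives were retested in concentration series. Binding to the extracted receptor was measured 1 h after dosing by AlphaLISA chemiluminescence, with decreased signal versus DMSO scored as activity.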

For assay [15], the target named is guinea pig Sigma Receptor, Non-selective Binding, SIGMAR1 (gene 100135589) (UniProt Q60492). The assay can be described thus: NVS_OR_gSIGMA_NonSelective: NovaScreen (NVS) Nuclear Receptor Binding Assay for guinea pig Sigma Receptor, Non-selective Binding (AID 2283367). The essentials: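 Membranes from guinea pig brain incubated with radioligand and test chemical for 1 h, then filtered and scintillation-counted. Duplicate primary testing at 25 uM, with concentration-series follow-up for actives.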

Glucocorticoid receptor (Homo sapiens), sequence (P04150 whole entry, looked up): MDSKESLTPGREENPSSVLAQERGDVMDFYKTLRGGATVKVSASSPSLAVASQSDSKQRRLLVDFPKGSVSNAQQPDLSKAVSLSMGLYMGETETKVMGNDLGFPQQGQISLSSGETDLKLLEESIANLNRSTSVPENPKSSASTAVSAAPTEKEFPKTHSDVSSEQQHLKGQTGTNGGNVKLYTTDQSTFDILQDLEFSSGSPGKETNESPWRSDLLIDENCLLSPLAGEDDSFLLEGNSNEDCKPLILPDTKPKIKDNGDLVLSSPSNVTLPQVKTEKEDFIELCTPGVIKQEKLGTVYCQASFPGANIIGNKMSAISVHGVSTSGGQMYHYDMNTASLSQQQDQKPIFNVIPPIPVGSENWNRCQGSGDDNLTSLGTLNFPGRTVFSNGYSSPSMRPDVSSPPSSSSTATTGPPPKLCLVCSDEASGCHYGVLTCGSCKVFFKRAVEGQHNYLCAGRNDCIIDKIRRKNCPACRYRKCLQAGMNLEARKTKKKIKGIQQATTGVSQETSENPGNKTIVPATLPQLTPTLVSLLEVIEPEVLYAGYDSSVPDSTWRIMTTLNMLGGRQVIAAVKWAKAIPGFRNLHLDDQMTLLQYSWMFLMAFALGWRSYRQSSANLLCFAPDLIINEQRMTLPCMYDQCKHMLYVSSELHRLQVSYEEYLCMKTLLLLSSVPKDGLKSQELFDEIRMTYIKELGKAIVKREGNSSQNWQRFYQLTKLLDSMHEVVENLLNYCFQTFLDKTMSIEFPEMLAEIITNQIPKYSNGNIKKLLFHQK
Estrogen receptor (Homo sapiens), sequence (P03372 whole entry, looked up, the tested form may be a part): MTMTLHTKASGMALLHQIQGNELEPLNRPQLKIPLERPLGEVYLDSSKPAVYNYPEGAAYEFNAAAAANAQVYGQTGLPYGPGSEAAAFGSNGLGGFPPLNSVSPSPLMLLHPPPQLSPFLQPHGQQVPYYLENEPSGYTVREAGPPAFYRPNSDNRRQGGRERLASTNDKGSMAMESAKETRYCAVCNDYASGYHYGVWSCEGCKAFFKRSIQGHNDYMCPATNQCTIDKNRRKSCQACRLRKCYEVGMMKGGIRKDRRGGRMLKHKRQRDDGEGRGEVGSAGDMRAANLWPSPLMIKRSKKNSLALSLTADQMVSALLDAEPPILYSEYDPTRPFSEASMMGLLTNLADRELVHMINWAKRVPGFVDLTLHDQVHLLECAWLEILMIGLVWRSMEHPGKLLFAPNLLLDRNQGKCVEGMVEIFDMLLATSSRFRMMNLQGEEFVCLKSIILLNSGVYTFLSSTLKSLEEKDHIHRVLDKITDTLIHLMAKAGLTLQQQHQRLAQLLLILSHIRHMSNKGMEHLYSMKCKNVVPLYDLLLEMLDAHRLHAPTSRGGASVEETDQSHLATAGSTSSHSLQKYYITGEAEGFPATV
T1 sequence (P03372 whole entry, looked up, the tested form may be a part): as above
T1 sequence (Q92731 whole entry, looked up, the tested form may be a part): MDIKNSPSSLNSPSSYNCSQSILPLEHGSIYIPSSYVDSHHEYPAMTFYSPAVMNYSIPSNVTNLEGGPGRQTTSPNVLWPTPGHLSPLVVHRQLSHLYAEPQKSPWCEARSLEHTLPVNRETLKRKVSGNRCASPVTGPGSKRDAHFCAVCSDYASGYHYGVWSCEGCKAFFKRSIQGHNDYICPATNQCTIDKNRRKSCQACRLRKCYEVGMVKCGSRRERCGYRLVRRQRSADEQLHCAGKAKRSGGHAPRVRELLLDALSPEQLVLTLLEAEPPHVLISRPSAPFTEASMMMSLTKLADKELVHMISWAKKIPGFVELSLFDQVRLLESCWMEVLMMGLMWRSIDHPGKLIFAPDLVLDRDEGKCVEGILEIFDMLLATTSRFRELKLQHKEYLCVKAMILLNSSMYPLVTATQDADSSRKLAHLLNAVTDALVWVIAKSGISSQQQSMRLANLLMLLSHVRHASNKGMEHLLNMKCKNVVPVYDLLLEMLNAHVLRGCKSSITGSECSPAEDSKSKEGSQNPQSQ
Retinoic acid receptor alpha (Homo sapiens), sequence (P10276 whole entry, looked up): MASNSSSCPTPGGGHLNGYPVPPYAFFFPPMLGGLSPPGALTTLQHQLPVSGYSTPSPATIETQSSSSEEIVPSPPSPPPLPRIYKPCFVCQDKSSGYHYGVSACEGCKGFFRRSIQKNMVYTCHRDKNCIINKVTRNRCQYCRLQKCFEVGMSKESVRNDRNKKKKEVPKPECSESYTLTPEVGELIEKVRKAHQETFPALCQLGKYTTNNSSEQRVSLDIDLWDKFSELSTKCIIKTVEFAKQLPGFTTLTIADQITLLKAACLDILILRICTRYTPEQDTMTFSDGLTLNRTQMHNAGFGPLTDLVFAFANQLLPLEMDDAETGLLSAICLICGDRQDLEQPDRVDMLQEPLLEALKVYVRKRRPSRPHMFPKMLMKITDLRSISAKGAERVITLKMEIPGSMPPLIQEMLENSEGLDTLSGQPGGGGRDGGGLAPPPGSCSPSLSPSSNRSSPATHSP
Peroxisome proliferator-activated receptor gamma (Homo sapiens), sequence (P37231 whole entry, looked up): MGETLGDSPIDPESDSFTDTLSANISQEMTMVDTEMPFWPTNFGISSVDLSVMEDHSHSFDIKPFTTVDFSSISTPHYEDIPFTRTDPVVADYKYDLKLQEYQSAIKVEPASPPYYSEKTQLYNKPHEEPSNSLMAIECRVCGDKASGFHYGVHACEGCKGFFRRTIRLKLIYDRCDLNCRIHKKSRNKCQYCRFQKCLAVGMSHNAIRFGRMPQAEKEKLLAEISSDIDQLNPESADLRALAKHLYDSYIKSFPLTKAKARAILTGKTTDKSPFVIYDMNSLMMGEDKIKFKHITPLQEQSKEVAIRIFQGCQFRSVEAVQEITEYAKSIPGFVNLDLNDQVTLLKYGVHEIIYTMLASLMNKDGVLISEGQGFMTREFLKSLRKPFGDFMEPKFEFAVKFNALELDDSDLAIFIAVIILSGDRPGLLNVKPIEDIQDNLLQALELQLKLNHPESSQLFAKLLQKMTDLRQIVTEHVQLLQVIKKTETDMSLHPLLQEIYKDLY
Estrogen receptor beta (Homo sapiens), sequence (Q92731 whole entry, looked up, the tested form may be a part): as the sequence (Q92731 whole entry, looked up, the tested form may be a part) above
Nuclear receptor subfamily 1 group I member 2 (Homo sapiens), sequence (O75469 whole entry, looked up): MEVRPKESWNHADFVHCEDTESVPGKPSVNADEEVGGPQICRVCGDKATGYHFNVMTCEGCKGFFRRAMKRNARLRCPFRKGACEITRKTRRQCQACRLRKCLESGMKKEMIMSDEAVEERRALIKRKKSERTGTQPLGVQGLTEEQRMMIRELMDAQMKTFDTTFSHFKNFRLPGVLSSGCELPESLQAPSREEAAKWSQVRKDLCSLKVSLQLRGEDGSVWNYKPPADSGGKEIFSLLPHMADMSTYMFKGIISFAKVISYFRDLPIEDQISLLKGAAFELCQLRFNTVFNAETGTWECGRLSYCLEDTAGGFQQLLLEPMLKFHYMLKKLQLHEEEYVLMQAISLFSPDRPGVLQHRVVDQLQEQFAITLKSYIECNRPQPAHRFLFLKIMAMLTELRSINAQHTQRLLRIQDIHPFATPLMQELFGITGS
human Thyroid Receptor Alpha (TRa), THRA (gene 7067), sequence (P10827 whole entry, looked up): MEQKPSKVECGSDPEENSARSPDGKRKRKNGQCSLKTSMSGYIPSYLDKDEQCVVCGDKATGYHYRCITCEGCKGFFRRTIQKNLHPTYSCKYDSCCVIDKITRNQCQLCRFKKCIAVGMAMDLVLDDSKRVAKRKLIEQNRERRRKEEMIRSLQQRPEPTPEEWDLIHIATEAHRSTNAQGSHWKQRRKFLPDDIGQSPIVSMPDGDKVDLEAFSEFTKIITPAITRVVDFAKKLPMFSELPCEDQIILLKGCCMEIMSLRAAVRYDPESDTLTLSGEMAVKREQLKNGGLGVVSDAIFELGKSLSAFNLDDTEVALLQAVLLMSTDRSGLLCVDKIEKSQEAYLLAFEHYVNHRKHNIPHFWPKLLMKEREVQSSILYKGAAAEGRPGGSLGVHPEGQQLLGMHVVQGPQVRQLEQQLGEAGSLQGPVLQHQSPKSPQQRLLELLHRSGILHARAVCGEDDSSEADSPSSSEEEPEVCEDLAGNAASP
Androgen Receptor/SRC-1 Co-activator, AR (gene 367), sequence (P10275 whole entry, looked up, the tested form may be a part): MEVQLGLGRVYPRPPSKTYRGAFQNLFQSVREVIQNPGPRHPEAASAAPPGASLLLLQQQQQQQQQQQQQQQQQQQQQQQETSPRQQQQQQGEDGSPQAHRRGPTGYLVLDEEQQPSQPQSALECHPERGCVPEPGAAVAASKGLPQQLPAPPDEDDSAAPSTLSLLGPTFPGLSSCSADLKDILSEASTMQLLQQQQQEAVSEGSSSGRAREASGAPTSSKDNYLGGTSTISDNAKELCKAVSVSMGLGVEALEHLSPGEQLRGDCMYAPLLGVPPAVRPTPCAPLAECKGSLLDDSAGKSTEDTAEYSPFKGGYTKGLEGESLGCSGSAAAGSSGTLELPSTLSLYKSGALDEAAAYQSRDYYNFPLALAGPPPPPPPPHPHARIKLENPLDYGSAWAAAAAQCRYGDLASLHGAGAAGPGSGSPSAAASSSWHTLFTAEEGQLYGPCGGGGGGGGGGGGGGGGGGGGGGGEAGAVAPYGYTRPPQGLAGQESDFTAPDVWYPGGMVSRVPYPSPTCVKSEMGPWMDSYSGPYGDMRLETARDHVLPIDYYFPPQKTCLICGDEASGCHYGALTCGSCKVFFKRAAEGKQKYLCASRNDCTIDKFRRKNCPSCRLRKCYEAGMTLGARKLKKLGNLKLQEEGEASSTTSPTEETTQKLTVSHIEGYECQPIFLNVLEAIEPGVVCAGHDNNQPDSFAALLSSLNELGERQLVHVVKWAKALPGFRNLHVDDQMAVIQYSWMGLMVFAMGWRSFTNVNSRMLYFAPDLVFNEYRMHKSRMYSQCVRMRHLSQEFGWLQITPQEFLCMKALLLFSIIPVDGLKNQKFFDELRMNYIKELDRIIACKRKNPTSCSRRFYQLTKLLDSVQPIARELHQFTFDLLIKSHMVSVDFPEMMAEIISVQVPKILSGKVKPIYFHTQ

As for `CCCCCCCCCCCCCCCCCCOS(=O)(=O)O`, the result in [1], in [2], in assay [4] and in [5] was inactive. The AC50 (usually the concentration giving half of the maximal activity seen) in assay [3] is 23.7 µM (active); in assay [6], 5.5 µM (active).
With `CC(C)COC(=O)CC(C(=O)OCC(C)C)S(=O)(=O)O` (stereo not given), the result in [1], in [2], in assay [3], in [4] and in assay [7] was inactive. Besides, the concentration at half-maximal activity (AC50) in assay [6] is 25 µM (active).
As to `CCCCCCCO`, the compound was classed as inactive in [1], in assay [2], in [3] and in [4]. The AC50 in assay [8] is 13.2 µM (active).
As to `CCCCc1ccc(Cl)cc1`, the result in assay [1], in assay [2], in [3], in assay [4] and in [6] was inactive.
Regarding `CCOC(=O)c1ccc(C)cc1`, the result in assay [1], in assay [2], in [3], in assay [6] and in [7] was inactive.
Take `Nc1ccc(C(=O)O)cc1`: the call in [1], in assay [2], in [3], in assay [4], in assay [5] and in assay [7] was inactive.
On to `CCCCCCCCCC[N+](C)(CCCCCCCCCC)CCC[Si](OC)(OC)OC`, for which the outcome in [1], in assay [5] and in [11] was inactive. The AC50 was 11.8 µM (active) in [3], 8.29 µM (active) in assay [9], 25 µM (active) in [10] and 4.21 µM (active) in assay [6].
For `CN(C)Cc1cc(CN(C)C)c(O)c(CN(C)C)c1`, the outcome in assay [1], in assay [12] and in [13] was inactive.
Turning to `CC(C)c1ccc(O)c(C(C)C)c1`, the compound was classed as inactive in assay [1], in assay [2], in assay [3], in assay [4], in assay [14] and in assay [7].
With `CN(C)c1ccc2nc3ccc(=[N+](C)C)cc-3sc2c1`, the AC50 was 50 µM (active) in assay [1]; 76.6 µM (active) in assay [2]; 12 µM (active) in assay [3]; 70.8 µM (active) in assay [4]; 32.7 µM (active) in assay [10]; 7.57 µM (active) in assay [14].
On to `O=C(Nc1ccccc1)c1cc(Cl)ccc1O`, for which the compound was called inactive in [1], in assay [4] and in assay [6]. The AC50 in [3] was 31 µM (active).
In the case of `CO[Si](CCCS)(OC)OC`, in [11], the result was inactive.
For the compound `CC1=NN(c2ccc(S(=O)(=O)O)cc2)C(=O)C1N=Nc1ccccc1` (stereo not given), the compound was called inactive in [1] and in assay [7]. The AC50 in assay [11] was 12.8 µM (active).
As for `O=C(O)CC(C(=O)O)S(=O)(=O)O` (stereo not given), the compound was classed as inactive in assay [1] and in [6].
Consider `C=C(C)C1CC=C(C)CC1` (stereo not given), for which the compound was classed as inactive in [1] and in [11].
`CCOC(=O)/C=C\C(=O)OCC`: the compound was classed as inactive in assay [11].
`CC(C)[N+](C)(CCOC(=O)C1c2ccccc2Oc2ccccc21)C(C)C`: the compound was called inactive in assay [11]. Further, the half-maximal activity concentration (AC50) in [15] is 2.4 µM (active).
